The values below come from PubChem BioAssay (NCI).

Compounds without any hit were thinned out: in the full panel of roughly 83,000, 20% have a hit.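 For each line, cells grew in 96-well plates with the test compound present at a single concentration for 48 hours.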 Values without a mark were called inactive. Activity calls are given as the source filed them. Rule for the calls: active = growth percent below 10; inactive = the rest.

Some test systems named below: SR leukemia; OVCAR-8 ovarian; OVCAR-5 ovarian; OVCAR-4 ovarian; SK-OV-3 ovarian; IGROV1 ovarian; OVCAR-3 ovarian; HS 578T breast; NCI/ADR-RES ovarian; T-47D breast; BT-549 breast; MDA-MB-435 melanoma; SW-620 colon; MCF7 breast; HCT-116 colon; HCC-2998 colon; KM12 colon.
Experiment in all cases: NCI-60 one-dose screen, 48 h (100 = growth as untreated, 0 = no growth, -100 = all killed)
Holding throughout (conditions): 10 µM unless noted

`O=C(/C=C/c1cccc2ccccc12)c1ccc(NC(=O)c2ccccc2CN2C(=O)c3ccccc3C2=O)cc1`: the growth in the assay with SR leukemia was 23.5%; with OVCAR-8 ovarian, 75.4%; with OVCAR-5 ovarian, 96.6%; in the assay with OVCAR-4 ovarian, 58.7%; in the assay on SK-OV-3 ovarian, 82.3%; in the assay on IGROV1 ovarian, 79.1%. Further, the growth is 34.7% in the assay with OVCAR-3 ovarian; 66.2% in the assay with HS 578T breast; 61% in the assay on NCI/ADR-RES ovarian; 71% in the assay on T-47D breast; 68.8% with BT-549 breast; 6.48% (active) with MDA-MB-435 melanoma. Besides, the growth was 33.2% in the assay on SW-620 colon; 56.7% in the assay with MCF7 breast; 39.3% with HCT-116 colon; 109% in the assay with HCC-2998 colon; 40.6% in the assay on KM12 colon.
Regarding `CCOC(=O)c1cnn2c3ccccc3n(S(=O)(=O)c3ccc(OC)cc3)c12`, the growth with SR leukemia was 14%; with OVCAR-8 ovarian, 27.5%; in the assay on OVCAR-5 ovarian, 42.5%; with OVCAR-4 ovarian, 71.4%; in the assay on SK-OV-3 ovarian, 48.2%; in the assay on IGROV1 ovarian, 28.6%. Further, the growth was 0.973% (active) in the assay with OVCAR-3 ovarian; 37.3% in the assay on HS 578T breast; 0.145% (active) in the assay with NCI/ADR-RES ovarian; 71.8% in the assay with T-47D breast; 17.5% in the assay on BT-549 breast; 2.91% (active) in the assay on MDA-MB-435 melanoma. In addition, the growth with SW-620 colon is 25.9%; in the assay with MCF7 breast, 18.5%; in the assay with HCT-116 colon, 14.4%; in the assay with HCC-2998 colon, 16.9%; in the assay with KM12 colon, 25.9%.
On to `O=C(Cc1ccc2c(c1)OCCO2)Nc1nc2ccc(F)cc2s1`, for which the growth was 103% with SR leukemia; 94.7% in the assay on OVCAR-8 ovarian; 90.3% with OVCAR-5 ovarian; 96.4% in the assay on OVCAR-4 ovarian; 105% with SK-OV-3 ovarian; 48.3% in the assay on IGROV1 ovarian. The growth with OVCAR-3 ovarian is 104%; in the assay with HS 578T breast, 106%; in the assay on NCI/ADR-RES ovarian, 99%; in the assay with T-47D breast it was 93.6%; in the assay with BT-549 breast, 89.6%; with MDA-MB-435 melanoma, 104%. Further, the growth in the assay with SW-620 colon is 104%; with MCF7 breast, 92.2%; in the assay with HCT-116 colon, 101%; with HCC-2998 colon, 122%; in the assay on KM12 colon, 108%.
For `CCN(CC)CCNC(=O)c1cn2ncnc(Oc3ccc(NC(=O)Nc4ccc(Cl)c(C(F)(F)F)c4)cc3)c2c1C`, the growth with SR leukemia was -56.4% (active); in the assay with OVCAR-8 ovarian it was -42.5% (active); in the assay with OVCAR-5 ovarian, -62.7% (active); in the assay with OVCAR-4 ovarian it was -8.97% (active); in the assay with SK-OV-3 ovarian, -85.9% (active); in the assay with IGROV1 ovarian, -53.1% (active). Further, the growth is -70.9% (active) with OVCAR-3 ovarian; -44.4% (active) with HS 578T breast; 61% in the assay on NCI/ADR-RES ovarian; -64.3% (active) with T-47D breast; -32.5% (active) with BT-549 breast; -81.4% (active) in the assay on MDA-MB-435 melanoma. Further, the growth in the assay on SW-620 colon is -85.6% (active); with MCF7 breast, -84.4% (active); in the assay on HCT-116 colon it was -95.3% (active); in the assay with HCC-2998 colon it was -95.8% (active); in the assay on KM12 colon it was -80.4% (active).
On to `CC1=C(SCCC(=O)OC(C[Se]C2=C(C)C(=O)c3ccccc3C2=O)C(=O)NC(C)(C)C)C(=O)c2ccccc2C1=O` (stereo unspecified), for which the growth in the assay with SR leukemia was 18.7%; with OVCAR-8 ovarian, -79.4% (active); with OVCAR-5 ovarian, -68.9% (active); in the assay on OVCAR-4 ovarian it was -91.5% (active); in the assay with SK-OV-3 ovarian, -100% (active); with IGROV1 ovarian it was -27.9% (active). The growth in the assay on OVCAR-3 ovarian was -97.6% (active); with HS 578T breast, -21.3% (active); with NCI/ADR-RES ovarian, -68.6% (active); with T-47D breast, -52.9% (active); in the assay on BT-549 breast it was -96.2% (active); with MDA-MB-435 melanoma, -86.8% (active). The growth was -80% (active) in the assay on SW-620 colon; -63.5% (active) in the assay with MCF7 breast; -70.9% (active) in the assay with HCT-116 colon; -82.8% (active) in the assay with HCC-2998 colon; -94.6% (active) in the assay with KM12 colon.
As to `COc1cc2cc(Oc3ccc(NC(=O)Nc4ccc(F)c(C(F)(F)F)c4)cc3)c(C)nc2cc1OCCN1CCOCC1`, the growth in the assay with SR leukemia is -15.2% (active); with OVCAR-8 ovarian, 13.8%; in the assay with OVCAR-5 ovarian, 66.9%; in the assay on OVCAR-4 ovarian it was 27.3%; with SK-OV-3 ovarian, 41.3%; with IGROV1 ovarian it was 32.7%. Moreover, the growth in the assay on OVCAR-3 ovarian was 13%; with HS 578T breast, 65.8%; in the assay on NCI/ADR-RES ovarian it was 12%; in the assay with T-47D breast, 21.8%; with BT-549 breast it was 40.3%; with MDA-MB-435 melanoma it was 16.5%. Besides, the growth was 15.5% with SW-620 colon; 3.62% (active) with MCF7 breast; 9.66% (active) in the assay on HCT-116 colon; 44.9% in the assay with HCC-2998 colon; 11.2% with KM12 colon.
Turning to `O=c1c2cc(F)ccc2sc2c(N3CCNCC3)nc3ccccc3c12`, the growth in the assay on SR leukemia was -56.3% (active); in the assay with OVCAR-8 ovarian, 11%; in the assay with OVCAR-5 ovarian, 73.1%; with OVCAR-4 ovarian, -22.2% (active); with SK-OV-3 ovarian, 84.4%; in the assay on IGROV1 ovarian, 48%. Besides, the growth with OVCAR-3 ovarian was -79.6% (active); in the assay on HS 578T breast, 46.3%; in the assay on NCI/ADR-RES ovarian, 18.7%; with T-47D breast it was 27.9%; with BT-549 breast, 90.8%; in the assay with MDA-MB-435 melanoma, -87.1% (active). Besides, the growth in the assay on SW-620 colon was -87.1% (active); in the assay on MCF7 breast, -74.1% (active); in the assay with HCT-116 colon, -46.3% (active); in the assay on HCC-2998 colon, -92.1% (active); in the assay with KM12 colon it was -82.4% (active).
On to `COc1ccc2nc(NCCCNCCO)c3sc4ccc(F)cc4c(=O)c3c2c1`, for which the growth in the assay on SR leukemia was -35.1% (active); in the assay with OVCAR-8 ovarian, 6.89% (active); in the assay with OVCAR-5 ovarian it was 81.7%; in the assay with OVCAR-4 ovarian it was -54.3% (active); in the assay with SK-OV-3 ovarian, 90.1%; in the assay on IGROV1 ovarian, 41.3%. The growth in the assay on OVCAR-3 ovarian is -64.6% (active); in the assay on HS 578T breast it was 63.5%; with NCI/ADR-RES ovarian, 30.3%; in the assay on T-47D breast it was 72.2%; in the assay on BT-549 breast, 91.6%; in the assay on MDA-MB-435 melanoma, -69% (active). In addition, the growth in the assay on SW-620 colon was -66.4% (active); with MCF7 breast, 17.8%; in the assay with HCT-116 colon, -67.2% (active); in the assay with HCC-2998 colon, -82.9% (active); with KM12 colon it was -58.7% (active).
